Assay results published in PubChem BioAssay (NCI).
This is part of a sample that, as a whole, favours compounds with a hit. Of some 83,000 tested, about 20% had one in any assay.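 Testing used 96-well plates and a 48-hour single-concentration exposure. Example: -40 means 40% of the starting cells died.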 Activity calls are given as the source filed them. The calls were made as follows: active = growth percent below 10; inactive = the rest.

What was measured:
Assay in all cases: NCI-60 one-dose screen, 48 h (100 = growth as untreated, 0 = no growth, -100 = all killed)
Settings in all cases: 10 µM unless noted
SR leukemia = test system: SR leukemia
RPMI-8226 leukemia = test system: RPMI-8226 leukemia
OVCAR-8 ovarian = test system: OVCAR-8 ovarian
OVCAR-5 ovarian = test system: OVCAR-5 ovarian
OVCAR-4 ovarian = test system: OVCAR-4 ovarian
SK-OV-3 ovarian = test system: SK-OV-3 ovarian
IGROV1 ovarian = test system: IGROV1 ovarian
HS 578T breast = test system: HS 578T breast
NCI/ADR-RES ovarian = test system: NCI/ADR-RES ovarian
T-47D breast = test system: T-47D breast
BT-549 breast = test system: BT-549 breast
MDA-MB-435 melanoma = test system: MDA-MB-435 melanoma
SW-620 colon = test system: SW-620 colon
MCF7 breast = test system: MCF7 breast
HCT-116 colon = test system: HCT-116 colon
HCC-2998 colon = test system: HCC-2998 colon
KM12 colon = test system: KM12 colon

Measured: growth

COc1ccc(S(=O)(=O)n2cc(C=O)c3ccccc32)c(OC)c1
inactive: SR leukemia 16.4% | RPMI-8226 leukemia 38.7% | OVCAR-8 ovarian 76.1% | OVCAR-5 ovarian 96.1% | OVCAR-4 ovarian 80.9% | SK-OV-3 ovarian 97.4% | IGROV1 ovarian 86.6% | HS 578T breast 78.3% | NCI/ADR-RES ovarian 51% | T-47D breast 65.6% | BT-549 breast 64.2% | MDA-MB-435 melanoma 29.6% | SW-620 colon 35.4% | MCF7 breast 25.5% | HCT-116 colon 15.4% | HCC-2998 colon 110% | KM12 colon 95.4%

COc1ccc(NC(=O)[C@H](C)N)cc1C(=O)Nc1cccc(-c2cc(=O)c3c(OC)c(OC)c(OC)cc3o2)c1
inactive: SR leukemia 36.5% | RPMI-8226 leukemia 44.1% | OVCAR-8 ovarian 50.1% | OVCAR-5 ovarian 102% | OVCAR-4 ovarian 62.4% | SK-OV-3 ovarian 115% | IGROV1 ovarian 56.7% | HS 578T breast 27.8% | NCI/ADR-RES ovarian 63.8% | T-47D breast 41% | BT-549 breast 78.4% | MDA-MB-435 melanoma 82.1% | SW-620 colon 94% | MCF7 breast 57.8% | HCT-116 colon 75% | HCC-2998 colon 65.2% | KM12 colon 68.1%

Clc1ccc(-c2nc3ccc(/C(=N\N=C\c4ccccc4)c4ccccc4)cc3[nH]2)cc1
inactive: SR leukemia 72.9% | RPMI-8226 leukemia 54.6% | OVCAR-8 ovarian 85.6% | OVCAR-5 ovarian 85.6% | OVCAR-4 ovarian 77.8% | SK-OV-3 ovarian 90.7% | IGROV1 ovarian 104% | HS 578T breast 99.9% | NCI/ADR-RES ovarian 87.8% | T-47D breast 70.7% | BT-549 breast 92.5% | MDA-MB-435 melanoma 88.9% | SW-620 colon 91.2% | MCF7 breast 78.3% | HCT-116 colon 84.5% | HCC-2998 colon 103% | KM12 colon 82.3%

COc1ccc(NC(=O)[C@H](C)NC(=O)OC(C)(C)C)cc1C(=O)Nc1cccc(-c2cc(=O)c3c(OC)c(OC)c(OC)cc3o2)c1
inactive: OVCAR-4 ovarian 21.3% | IGROV1 ovarian 11.5% | NCI/ADR-RES ovarian 61.4%
active: SR leukemia 8.47% | RPMI-8226 leukemia -39.4% | OVCAR-8 ovarian -27.5% | OVCAR-5 ovarian 3.94% | SK-OV-3 ovarian -17.8% | HS 578T breast -9.5% | T-47D breast -24.7% | BT-549 breast -85% | MDA-MB-435 melanoma 7.35% | SW-620 colon -25.6% | MCF7 breast -9.71% | HCT-116 colon -61.7% | HCC-2998 colon -60.8% | KM12 colon -36.4%

CN1CCN(Cc2ccc(NC(=O)c3cncc(C#Cc4[nH]nc5ncncc45)c3)cc2C(F)(F)F)CC1
inactive: SR leukemia 48% | RPMI-8226 leukemia 45.2% | OVCAR-8 ovarian 88.7% | OVCAR-5 ovarian 77.7% | OVCAR-4 ovarian 88.5% | SK-OV-3 ovarian 60.8% | IGROV1 ovarian 38.2% | HS 578T breast 45.9% | NCI/ADR-RES ovarian 105% | T-47D breast 39.2% | BT-549 breast 118% | MDA-MB-435 melanoma 38.9% | SW-620 colon 31.6% | MCF7 breast 46% | HCT-116 colon 17.7% | HCC-2998 colon 44.3% | KM12 colon 10.5%

C=CCn1c(SCC(=O)c2ccc(OC)cc2)nnc1-c1ccc(OC)cc1
inactive: SR leukemia 96.1% | RPMI-8226 leukemia 98.4% | OVCAR-8 ovarian 99.9% | OVCAR-5 ovarian 96.7% | OVCAR-4 ovarian 98% | SK-OV-3 ovarian 105% | IGROV1 ovarian 103% | HS 578T breast 103% | NCI/ADR-RES ovarian 94.9% | T-47D breast 105% | BT-549 breast 95.9% | MDA-MB-435 melanoma 97.8% | SW-620 colon 106% | MCF7 breast 96% | HCT-116 colon 96.1% | HCC-2998 colon 109% | KM12 colon 97.7%

C#C[C@]1(O)CC[C@H]2[C@@H]3CC=C4c5sc(Nc6ccc(OC)nc6)nc5CC[C@]4(C)[C@H]3CC[C@@]21C
active: SR leukemia 7.7% | RPMI-8226 leukemia -21.7% | HS 578T breast 3.53% | SW-620 colon -20.8% | MCF7 breast 4.25% | HCT-116 colon -48.6%
inactive: OVCAR-8 ovarian 27.7% | OVCAR-5 ovarian 83.9% | OVCAR-4 ovarian 76.1% | SK-OV-3 ovarian 44.4% | IGROV1 ovarian 29.7% | NCI/ADR-RES ovarian 59% | T-47D breast 21.2% | BT-549 breast 33.3% | MDA-MB-435 melanoma 48.1% | HCC-2998 colon 65.5% | KM12 colon 19.6%

COc1ccc(-c2nnc(/N=C3/C(=O)Nc4ccc(Br)cc43)o2)cc1
inactive: SR leukemia 97.8% | RPMI-8226 leukemia 96.2% | OVCAR-8 ovarian 99.9% | OVCAR-5 ovarian 107% | OVCAR-4 ovarian 101% | SK-OV-3 ovarian 108% | IGROV1 ovarian 91.9% | HS 578T breast 116% | NCI/ADR-RES ovarian 102% | T-47D breast 104% | BT-549 breast 103% | MDA-MB-435 melanoma 94.7% | SW-620 colon 100% | MCF7 breast 78.8% | HCT-116 colon 101% | HCC-2998 colon 115% | KM12 colon 89.7%

O=C1Nc2cc(OC(F)(F)F)ccc2Oc2ccc(-c3ccnc(N4CCNCC4)c3)cc21
active: SR leukemia -44% | RPMI-8226 leukemia -50.9% | IGROV1 ovarian -1.58% | HS 578T breast 2.5% | NCI/ADR-RES ovarian 5.35% | T-47D breast -61.9% | BT-549 breast -4.26% | MDA-MB-435 melanoma -95.7% | SW-620 colon -91.8% | MCF7 breast -55.7% | HCT-116 colon -91.4% | HCC-2998 colon -76.8% | KM12 colon -10.6%
inactive: OVCAR-8 ovarian 20.9% | OVCAR-5 ovarian 14.7% | OVCAR-4 ovarian 48% | SK-OV-3 ovarian 20.5%

CS(=O)c1nccc(-c2c(-c3ccc(F)c(OCCc4ccc(F)cc4)c3)nc3sccn23)n1 (centres undefined)
active: SR leukemia -8.59% | IGROV1 ovarian -40.4% | T-47D breast -41.9% | SW-620 colon -5.23% | MCF7 breast -46.4% | HCT-116 colon -59.9%
inactive: RPMI-8226 leukemia 18% | OVCAR-8 ovarian 66.6% | OVCAR-5 ovarian 103% | OVCAR-4 ovarian 82.1% | SK-OV-3 ovarian 105% | HS 578T breast 88.7% | NCI/ADR-RES ovarian 105% | BT-549 breast 92.8% | MDA-MB-435 melanoma 99.5% | HCC-2998 colon 17.8% | KM12 colon 78.3%

Cc1cccc(NC(c2cc3cccc4ccc5cccc2c5c43)c2nnnn2C(C)(C)C)c1C (centres undefined)
inactive: SR leukemia 86.3% | RPMI-8226 leukemia 86.9% | OVCAR-8 ovarian 92.8% | OVCAR-5 ovarian 87% | OVCAR-4 ovarian 85.2% | SK-OV-3 ovarian 77.4% | IGROV1 ovarian 73.6% | HS 578T breast 88% | NCI/ADR-RES ovarian 89.4% | T-47D breast 68.4% | BT-549 breast 99.2% | MDA-MB-435 melanoma 93% | SW-620 colon 93.7% | MCF7 breast 66.9% | HCT-116 colon 70.5% | HCC-2998 colon 99.6% | KM12 colon 95.8%

C=CCn1c(SCC(=O)Nc2ccc(OC)cc2)nnc1-c1ccc(Cl)cc1
inactive: SR leukemia 74.3% | RPMI-8226 leukemia 105% | OVCAR-8 ovarian 98% | OVCAR-5 ovarian 93.9% | OVCAR-4 ovarian 99.7% | SK-OV-3 ovarian 101% | IGROV1 ovarian 89.8% | HS 578T breast 92.2% | NCI/ADR-RES ovarian 83.6% | T-47D breast 95.5% | BT-549 breast 106% | MDA-MB-435 melanoma 90.1% | SW-620 colon 99.1% | MCF7 breast 94.9% | HCT-116 colon 91.2% | HCC-2998 colon 99.6% | KM12 colon 92.4%

CCN1C(=O)N(CC)C2SC(N/N=C/c3ccccc3F)=NC21 (centres undefined)
inactive: SR leukemia 18.7% | RPMI-8226 leukemia 20.3% | OVCAR-5 ovarian 47.5% | OVCAR-4 ovarian 68.4% | SK-OV-3 ovarian 30.4% | IGROV1 ovarian 28.3% | HS 578T breast 11.9% | T-47D breast 61.9% | SW-620 colon 19% | MCF7 breast 16.2% | HCT-116 colon 13.6% | HCC-2998 colon 17.1% | KM12 colon 11.8%
active: OVCAR-8 ovarian 3.86% | NCI/ADR-RES ovarian 5.59% | BT-549 breast -20.1% | MDA-MB-435 melanoma -53.5%

Nc1nc(-c2cccc([N+](=O)[O-])c2)c(N=Nc2ccccc2Cl)s1
inactive: SR leukemia 59.1% | RPMI-8226 leukemia 68.5% | OVCAR-8 ovarian 56.8% | OVCAR-5 ovarian 93.7% | OVCAR-4 ovarian 63.1% | SK-OV-3 ovarian 99.5% | IGROV1 ovarian 74.8% | HS 578T breast 56.8% | NCI/ADR-RES ovarian 59.9% | T-47D breast 57.9% | BT-549 breast 71.6% | MDA-MB-435 melanoma 89.5% | SW-620 colon 54.7% | MCF7 breast 66.6% | HCT-116 colon 32.6% | HCC-2998 colon 107% | KM12 colon 67.4%

CC(C)(C)CC(C)(C)n1nnnc1C(Nc1ccccc1)c1cc2cccc3ccc4cccc1c4c32 (centres undefined)
inactive: SR leukemia 82.3% | RPMI-8226 leukemia 82.2% | OVCAR-8 ovarian 86.4% | OVCAR-5 ovarian 85.3% | OVCAR-4 ovarian 82.7% | SK-OV-3 ovarian 87.1% | IGROV1 ovarian 92.6% | HS 578T breast 90.3% | NCI/ADR-RES ovarian 81.7% | T-47D breast 55.7% | BT-549 breast 130% | MDA-MB-435 melanoma 83.6% | SW-620 colon 82.3% | MCF7 breast 61.6% | HCT-116 colon 45.1% | HCC-2998 colon 90.8% | KM12 colon 86.7%

CS(=O)(=O)c1ccc2c(c1)c1c(n2S(=O)(=O)c2ccc(Cl)cc2)CCCC1
inactive: SR leukemia 12.3% | RPMI-8226 leukemia 19.1% | OVCAR-8 ovarian 31.9% | OVCAR-5 ovarian 40.2% | OVCAR-4 ovarian 64.7% | SK-OV-3 ovarian 29.7% | IGROV1 ovarian 48% | NCI/ADR-RES ovarian 21% | T-47D breast 23% | MCF7 breast 16.9% | HCT-116 colon 19.2% | HCC-2998 colon 30.1% | KM12 colon 29.3%
active: HS 578T breast 0.523% | BT-549 breast -1.38% | MDA-MB-435 melanoma -11% | SW-620 colon 9.36%

CCc1ccc(NC(=O)N[C@@H](Cc2cccc(F)c2)C(=O)N[C@@H]2C(=O)N3CCC[C@H]3C(=O)N3CCCC[C@H]3C(=O)N[C@@H](C)C(=O)N3C[C@H](C)C[C@H]3C(=O)O[C@H]2C)c(F)c1
inactive: SR leukemia 21.2% | RPMI-8226 leukemia 12.3% | OVCAR-8 ovarian 23.1% | OVCAR-5 ovarian 23.9% | OVCAR-4 ovarian 23.9% | SK-OV-3 ovarian 24.9% | IGROV1 ovarian 35.9% | HS 578T breast 26.3% | NCI/ADR-RES ovarian 18.4% | T-47D breast 29.6% | BT-549 breast 17.9% | MDA-MB-435 melanoma 19.2% | SW-620 colon 34.4% | MCF7 breast 15.2% | KM12 colon 33.6%
active: HCT-116 colon 3.62% | HCC-2998 colon 5.04%
